In publication PMC8384837, “Expanding the binding specificity for RNA recognition by a PUF domain” one finds binding signal data, which are given here for 11 sequences.

Test in all cases: yeast three-hybrid, YBZ-1, SC-Leu-His + 0.5 mM 3-AT, 4 days
Details in all cases: tags: N-Gal4 AD-HA kept; label: inside an RPR1-promoter hybrid RNA with tandem MS2 sites; ssRNA

In test [1] the target is PUM1 PUF domain R1-RSE (Homo sapiens, UniProt Q14671 828-1176, S863R;R864S;Q867E). An outline of the steps: (§1)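 Repeat regions from input (SC-Leu) and selection (SC-Leu-His + 0.5 mM 3-AT) plates were PCR-amplified and Illumina-sequenced after four days of growth. The cells were strain YBZ-1 with a LexA–MS2 coat fusion and a HIS3 reporter, co-expressing Pumilio-1 PUF domain libraries and matching RNA elements from a centromeric plasmid. The interaction score is the log change in variant frequency from input to selection, taken in log2 with a pseudocount of 1 for absent variants.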

The target in test [2] is PUM1 PUF domain R3-VYP (Homo sapiens, UniProt Q14671 828-1176, C935V;R936Y;Q939P). An outline of the steps:
as §1

In test [3] the target is PUM1 PUF domain R3-LSK (Homo sapiens, UniProt Q14671 828-1176, C935L;R936S;Q939K). An outline of the steps:
as §1

Test [4] has as its target PUM1 PUF domain R5-SRM (Homo sapiens, UniProt Q14671 828-1176, C1007S;Q1011M). In short, it runs like this:
as §1

Test [5] concerns the target PUM1 PUF domain R4-DWI (Homo sapiens, UniProt Q14671 828-1176, N971D;H972W;Q975I). An outline of the steps: as §1
Test [6] addresses PUM1 PUF domain R4-GNT (Homo sapiens, UniProt Q14671 828-1176, N971G;H972N;Q975T). In short, it runs like this: as §1
Test [7] addresses PUM1 PUF domain R3-AIR (Homo sapiens, UniProt Q14671 828-1176, C935A;R936I;Q939R). An outline of the steps: as §1
Test [8] deals with PUM1 PUF domain R7-RCC (Homo sapiens, UniProt Q14671 828-1176, S1079R;N1080C;E1083C). In short, it runs like this:
as §1

Test [9] concerns the target T1, PUM1 PUF domain R6-SWG (Homo sapiens, UniProt Q14671 828-1176, N1043S;Y1044W;Q1047G).
T1 sequence: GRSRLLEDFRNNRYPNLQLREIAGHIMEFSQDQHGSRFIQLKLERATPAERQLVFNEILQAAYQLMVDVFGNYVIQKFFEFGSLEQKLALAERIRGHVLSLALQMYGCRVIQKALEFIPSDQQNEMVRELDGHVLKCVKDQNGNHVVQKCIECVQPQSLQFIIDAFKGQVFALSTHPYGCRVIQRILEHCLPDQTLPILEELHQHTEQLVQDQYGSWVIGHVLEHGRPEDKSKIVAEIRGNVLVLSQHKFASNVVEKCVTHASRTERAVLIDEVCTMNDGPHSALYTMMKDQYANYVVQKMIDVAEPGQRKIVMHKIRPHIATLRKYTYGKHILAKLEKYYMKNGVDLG
In short, it runs like this: as §1

For test [10], the target named is PUM1 PUF domain R2-PWL (Homo sapiens, UniProt Q14671 828-1176, N899P;Y900W;Q903L). An outline of the steps:
as §1

“GGCUAGAACUAGUGGAUCCCCCGGCGCCCGGCGGCUCGAGCCCGGGUAAGUGUAAAUGGUCUGCAUGCCGCCGGGCGCCAUGCCUGCAGGUCGACUCUAGAAAACAUG”: the binding signal in test [1] is 0.71 log2 enrichment (interaction score).

For the sequence “GGCUAGAACUAGUGGAUCCCCCGGCGCCCGGCGGCUCGAGCCCGGGUAAGUGUAAAUCGUCUGCAUGCCGCCGGGCGCCAUGCCUGCAGGUCGACUCUAGAAAACAUG”, the binding signal in [1] was 2.49 log2 enrichment (interaction score).

As for “GGCUAGAACUAGUGGAUCCCCCGGCGCCCGGCGGCUCGAGCCCGGGUAAGUGUAAUUAGUCUGCAUGCCGCCGGGCGCCAUGCCUGCAGGUCGACUCUAGAAAACAUG”, the binding signal was 2.9 log2 enrichment (interaction score) in test [2] and 5.2 log2 enrichment (interaction score) in test [3].

As for “GGCUAGAACUAGUGGAUCCCCCGGCGCCCGGCGGCUCGAGCCCGGGUAAGUGUGAAUAGUCUGCAUGCCGCCGGGCGCCAUGCCUGCAGGUCGACUCUAGAAAACAUG”, the binding signal in [4] is 1.99 log2 enrichment (interaction score).

On to “GGCUAGAACUAGUGGAUCCCCCGGCGCCCGGCGGCUCGAGCCCGGGUAAGUGUACAUAGUCUGCAUGCCGCCGGGCGCCAUGCCUGCAGGUCGACUCUAGAAAACAUG”, for which the binding signal is 5.64 log2 enrichment (interaction score) in test [5] and 0.59 log2 enrichment (interaction score) in test [6].

Take “GGCUAGAACUAGUGGAUCCCCCGGCGCCCGGCGGCUCGAGCCCGGGUAAGUGUAAGUAGUCUGCAUGCCGCCGGGCGCCAUGCCUGCAGGUCGACUCUAGAAAACAUG”: the binding signal is 2.87 log2 enrichment (interaction score) in [7] and 6.88 log2 enrichment (interaction score) in test [3].

As to “GGCUAGAACUAGUGGAUCCCCCGGCGCCCGGCGGCUCGAGCCCGGGUAAGUCUAAAUAGUCUGCAUGCCGCCGGGCGCCAUGCCUGCAGGUCGACUCUAGAAAACAUG”, the binding signal in test [8] is 2.43 log2 enrichment (interaction score).

As to “GGCUAGAACUAGUGGAUCCCCCGGCGCCCGGCGGCUCGAGCCCGGGUAAGUGAAAAUAGUCUGCAUGCCGCCGGGCGCCAUGCCUGCAGGUCGACUCUAGAAAACAUG”, the binding signal in test [9] was 1.35 log2 enrichment (interaction score).

Regarding “GGCUAGAACUAGUGGAUCCCCCGGCGCCCGGCGGCUCGAGCCCGGGUAAGUGUAAAGAGUCUGCAUGCCGCCGGGCGCCAUGCCUGCAGGUCGACUCUAGAAAACAUG”, in [10], the binding signal was 6.99 log2 enrichment (interaction score).

On to “GGCUAGAACUAGUGGAUCCCCCGGCGCCCGGCGGCUCGAGCCCGGGUAAGUGUAUAUAGUCUGCAUGCCGCCGGGCGCCAUGCCUGCAGGUCGACUCUAGAAAACAUG”, for which the binding signal in test [6] is 3.55 log2 enrichment (interaction score).

For the sequence “GGCUAGAACUAGUGGAUCCCCCGGCGCCCGGCGGCUCGAGCCCGGGUAAGUGUAAAUAGUCUGCAUGCCGCCGGGCGCCAUGCCUGCAGGUCGACUCUAGAAAACAUG”, the binding signal is 6.41 log2 enrichment (interaction score) in test [5], 5.74 log2 enrichment (interaction score) in test [2], 4.18 log2 enrichment (interaction score) in [9] and 2.84 log2 enrichment (interaction score) in test [4].
